This passage reports Potency and activity change, negative = cytotoxicity results from PubChem BioAssay (Tox21).

Records with an inconclusive call do not appear. Entries that show only a call come without a potency. Calls of active or inactive are those of the source. The call rests on the fitted dose curve.
Potency means the concentration at half of the fitted maximal effect.

The assay can be described thus: qHTS assay for small molecule disruptors of the mitochondrial membrane potential - cell viability (AID 720634). Further: nearly all actives have a fitted effect of over 20% in size.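 On activity change, negative = cytotoxicity: human HepG2 liver cancer cells.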 The conditions noted are these: HepG2 viability, ATP luminescence (CellTiter-Glo), 1 h; series mostly up to 83.2 µM. An excerpt: U.S. Tox21 Program National Center for Advancing Translational Sciences [NCATS] NIH Chemical Genomics Center [NCGC] U.S. Environmental Protection Agency [EPA] National Institutes of Environmental Health Sciences [NIEHS] National Toxicology Program [NTP] U.S. Food and Drug Administration [FDA] Tox21 Assay Overview: Mitochondrial membrane potential (MMP), one of the parameters for mitochondrial function, is generated by mitochondrial electron transport chain that creates an electrochemical gradient by a series of redox reactions. This gradient drives the synthesis of ATP, a crucial molecule for various cellular processes. Measuring MMP in living cells is commonly used to assess the effect of chemicals on mitochondrial function; decreases in MMP can be detected using lipophilic cationic fluorescent dyes. […] The dye accumulates in the mitochondria of healthy cells as aggregates, with red fluorescence. The mitochondrial potential decreases and the dye could not accumulate in the mitochondria and remains in the cytoplasm in monomers, with green fluorescence. In addition to the mitochondrial potential assay, these cells were also used to test the cytotoxicity by determining the cell viability in the culture based on the quantitation of ATP present. The cytotoxicity was measured in the same assay well of MMP assay.
Tox21 Assay Protocol Summary: 2,000 HepG2 cells in 5 uL/well were dispensed into black, clear-bottom 1536-well plates using a Multidrop Combi (Thermo Scientific) dispenser. The assay plates were incubated for an overnight at 37 C to allow cells to attach to the wells, followed by the transfer of 23 nL compound or DMSO vehicle by a pin tool (Kalypsys). The plates were incubated for 1 hr at 37 C and 5% CO2, followed by the addition of 5 uL of 2X m-MPI dye into each well using Flying Reagent Dispenser (Aurora Discovery) and then CellTiter-Glo reagent was added at 4 uL/well and incubated 30 min at room temperature. Then luminescence intensity was quantified on a ViewLux CCD-based plate reader.
For orientation: In qHTS, concentration-response curves come from the screen itself.
On to `Cc1cc(=O)oc2cc(O)cc(O)c12`, for which the Potency result is “inactive”.
As to `CCCCCCCCCCCCCCCC[N+](C)(C)CC`, the Potency was 61.3 µM (active).
Turning to `CCC(COC(=O)CCS)(COC(=O)CCS)COC(=O)CCS`, the Potency result is “inactive”.
In the case of `S=C([S-])NCCNC(=S)[S-].S=C([S-])NCCNC(=S)[S-].[Mn+2].[Zn+2]`, the Potency result is “inactive”.
For the compound `CCC(CC)(CC(=O)Nc1cccc(/C=C/c2nc(C3CCC3)cs2)c1)C(=O)O`, the Potency entry was “inactive”.
As to `CC[N+](CC)(CC)CCOC(=O)C(C1CCCC1)C1CCCC1`, the Potency entry was “inactive”.
Turning to `Cc1cccc(C(=O)O)c1O`, the Potency result was “inactive”.
Consider `ClCCl`, for which the Potency entry is “inactive”.
With `O[C@@H]([C@H](O)[C@H](O)CBr)[C@H](O)CBr`, the Potency result is “inactive”.
Regarding `CCCCCCCCCCCCCC[N+](C)(C)Cc1ccccc1`, the Potency is 62.1 µM (active).
For the compound `CCCCCCCC`, the Potency result is “inactive”.
In the case of `Clc1ccnc(Cl)n1`, the Potency entry was “inactive”.
Turning to `Cc1c(C)c2c(c(C)c1OC(=O)c1cccnc1)CC[C@@](C)(CCC[C@H](C)CCC[C@H](C)CCCC(C)C)O2`, the Potency result is “inactive”.
`CN1CCCCC1CCN1c2ccccc2Sc2ccc(S(C)=O)cc21` (stereo not given): the Potency entry was “inactive”.
Regarding `O=S(=O)(O)c1ccc(Nc2nc(Nc3ccc(/C=C/c4ccc(Nc5nc(Nc6ccc(S(=O)(=O)O)cc6)nc(N(CCO)CCO)n5)cc4S(=O)(=O)O)c(S(=O)(=O)O)c3)nc(N(CCO)CCO)n2)cc1`, the Potency entry was “inactive”.
For the compound `CC(=O)c1ccc(C(C)=O)cc1`, the Potency entry was “inactive”.
For the compound `c1cnccn1`, the Potency entry is “inactive”.
For the compound `Cc1ccc(-c2ccccc2)cc1`, the Potency result was “inactive”.
As for `Nc1nc(N)nc(-c2cc(Cl)ccc2Cl)n1`, the Potency entry was “inactive”.
`CCCCCCCCCCC[C@@H](C[C@@H]1OC(=O)[C@H]1CCCCCC)OC(=O)[C@H](CC(C)C)NC=O`: the Potency entry is “inactive”.
With `Cc1c(F)c(N2CCNC(C)C2)cc2c1c(=O)c(C(=O)O)cn2C1CC1` (stereo not given), the Potency result is “inactive”.
On the same count and under the same terms, under `CC(=O)OCC=C(C)C` stands “inactive”.
On to `C=C(CC)C(=O)c1ccc(OCC(=O)O)c(Cl)c1Cl`, for which the Potency result was “inactive”.
As to `Cc1c(C)c2c(c(C)c1O)CC[C@@](C)(CCC[C@H](C)CCC[C@H](C)CCCC(C)C)O2`, the Potency result was “inactive”.
Same read-out and setting: under `CC1(C)CCC[C@]2(C)[C@H]3CC(=O)O[C@]3(C)CC[C@@H]12` stands “inactive”; under `CC(C)CCOC(=O)/C=C/c1ccccc1`, “inactive”; under `Cc1cc(-c2ccc(N=Nc3cc(S(=O)(=O)O)c4ccccc4c3N)c(C)c2)ccc1N=Nc1cc(S(=O)(=O)O)c2ccccc2c1N`, “inactive”.
On to `CCc1cccc(CC)c1NC(=O)CN(CC(=O)O)CC(=O)O`, for which the Potency entry was “inactive”.
In the case of `CCCCCCOC(=O)C(C)CC` (stereo not given), the Potency result is “inactive”.
In the case of `C1CCC(SSC2CCCCC2)CC1`, the Potency entry is “inactive”.
As to `O=C(O)O`, the activity change, negative = cytotoxicity was 7.92% [at 8.08 µM] (inactive).
On to `COCCOc1cc2cc(C(=O)NC3CCN(C(C)C)CC3)n(CC(=O)Nc3ccc(Cl)cn3)c2cn1`, for which the Potency entry is “inactive”.
On to `O=C(O)CCN(C1(C(=O)NO)CCCC1)S(=O)(=O)c1ccc(Oc2ccc(F)cc2)cc1`, for which the Potency entry is “inactive”.
Regarding `CN(C)c1ccc(C(=C2C=CC(=[N+](C)C)C=C2)c2ccc(N(C)C)cc2)cc1`, the Potency is 54.2 µM (active).
Take `CCN1C(=O)c2ccccc2C1Nc1ccc(OCCN2CCCCC2)cc1` (stereo not given): the Potency entry was “inactive”.
On to `c1ccc(SSc2ccccc2)cc1`, for which the Potency result was “inactive”.
`Clc1sc(Cl)c(Cl)c1Cl`: the Potency result is “inactive”.
As to `Oc1ccccc1O`, the Potency result was “inactive”.
As for `O=c1oc2cc(O)ccc2c2oc3cc(O)ccc3c12`, the Potency entry is “inactive”.
Consider `CN1CCN2c3ccccc3Cc3ccccc3C2C1` (stereo not given), for which the Potency result is “inactive”.
